# From PubChem BioAssay AID2501 (Southern Research Specialized Biocontainment Screening …, 2010)
# Out of some 2,200 compounds screened, about 1,200 (55%) were called active. So high a share suggests a set chosen from earlier hits. This is one part of the list. Unmarked numbers belong to inactive results. The limit is not given here; nearly all actives have IC50 up to about 92 µM.
# Experiment: counter assay for TAg ATPase ADP read-out – biochemical, ADP-Hunter, fluorescence, counter-screen (AID 2501);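 also: purified T antigen ATPase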;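 as to inhibition: 0% = enzyme with vehicle and 100% = reference inhibitor wells; higher means more inhibition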
# Conditions: series mostly up to 100 µM; inhibition: at the top concentration
SMILES,inhibition,IC50
COc1ccc(/C=N/Nc2nc(N3CCCC3)nc(N3CCCC3)n2)cc1O,–,3.91 µM (active)
C#CCOCCOCCOCCNc1nc(N2CCN(C(=O)CCCCCCCCCCNC(=O)[C@H](CCCN=C(N)N)n3cc(C[C@@H](C)CC)nn3)CC2)nc(N2CCN(C(=O)CCCCCCCCCCNC(=O)[C@@H]([C@H](C)CC)n3cc(CCCCCN)nn3)CC2)n1,9.93%,–
CN(C)c1ccc(NC(=O)C(=O)C2C(=O)Nc3ccccc32)cc1 (stereo not given),–,1.57 µM (active)
Cc1c(C=NCCOCc2ccccc2)cnn1C,-11.4%,–
Oc1ccc(/C=N/Nc2ccc(C(F)(F)F)cn2)cc1O,–,5.59 µM (active)
Oc1ccc(-c2csc(Nc3ncccn3)n2)cc1O,–,10.2 µM (active)
COc1cc(/C=N/N=C2/C(=O)Nc3ccccc32)ccc1O,–,4.52 µM (active)
O=[N+]([O-])/C=C\c1ccc(N2CCOCC2)cc1,-8.52%,–
O=C(Cc1coc(-c2ccc(F)cc2)n1)NCc1ccccc1,6.02%,–
O=C(Nc1cccc(NC(=O)c2ccco2)c1)c1ccc([N+](=O)[O-])cc1,1.05%,–
CCOc1ccc(OCCC(=O)OCC(=O)Nc2cc(OCC)c(N3CCOCC3)cc2OCC)cc1,–,8.04 µM (active)
O=c1[nH]ncc(N/N=C\c2ccc(O)cc2O)c1Cl,–,6.23 µM (active)
O=C(c1ccco1)N1CCN(C(=S)Nc2ccc(F)c(Cl)c2)CC1,–,39.5 µM (active)
Oc1ccc(/C=N/N=C/c2ccc(O)c(O)c2)cc1O,–,2.99 µM (active)
O=c1cc(-c2ccc(Br)cc2)[nH][nH]1,–,12.3 µM (active)
Cc1cc(-c2nnc(SCc3ccccn3)o2)no1,-8.85%,–
COCCN(C(=O)COC(=O)c1cc2c(s1)CCC2)c1c(N)n(Cc2ccccc2)c(=O)[nH]c1=O,4.61%,–
COc1ccc(-c2ccc(OC(=O)NC3CCS(=O)(=O)C3)cc2)cc1 (stereo not given),–,5.8 µM (active)
COC(=O)C1=C(O)/C(=C/c2cccc(OC)c2O)N=C1C,–,6.57 µM (active)
S=c1[nH]nc(-c2n[nH]c3c2CCC3)n1/N=C/C=C/c1ccco1,–,28.2 µM (active)
O=C(c1ccc2ccccc2c1)N1CCN(c2ccc(O)cc2)CC1,–,4.79 µM (active)
COc1cc(-c2csc(C)n2)ccc1O,–,3.58 µM (active)
Cc1c(-c2ccccc2)oc2c(C(=O)OCC(=O)Nc3ccc(C(N)=O)cc3)cccc2c1=O,-31.3%,–
COc1ccc(NCN2C(=O)C3C4C=CC(C4)C3C2=O)cc1 (stereo not given),–,11.4 µM (active)
O=C(N/N=C/c1ccc(O)c(O)c1)c1cc(-c2ccccc2)nc2ccccc12,–,36 µM (active)

SMILES,inhibition,IC50
COc1cccc(C2C([N+](=O)[O-])=C(N)Oc3cc(C)oc(=O)c32)c1 (stereo not given),-29.3%,–
COC(=O)Cc1cc(=O)n(-c2nc3ccccc3s2)[nH]1,24.2%,–
C=C(C)C(=O)O[C@H]1C/C(C)=C\C(=O)/C=C(\C)[C@H](O)[C@@H]2OC(=O)C(=C)[C@@H]21,-21.3%,–
COc1c(F)c(F)c(C(=O)O)c(Nc2ccc(C)cc2)c1F,-10%,–
Cc1nc(Cl)cc(N/N=C/c2ccc(O)cc2)n1,–,4.8 µM (active)
O=C(O)C1=CC(=C(c2ccc(O)c(C(=O)O)c2)c2ccc(O)c(C(=O)O)c2)C=CC1=O,2.97%,–
O=C(NCCO)Nc1ccc2nc(-c3ccco3)c(-c3ccco3)nc2c1,-158%,–
N#CCn1c(CCl)nc2ccccc2c1=O,-26.1%,–
CSC1=NS(=O)(=O)c2c(C)nn(C)c2S1,19.3%,–
CC(=O)N(c1ccc2oc(=O)sc2c1)S(=O)(=O)c1ccccc1,–,62.1 µM (active)
ClC(Cl)(c1nnnn1-c1ccccc1)c1nnnn1-c1ccccc1,-14.1%,–
O=C(Nc1ccc(O)cc1)c1ccc2c(c1)C(=O)N(Cc1ccco1)C2=O,–,8.35 µM (active)
Cc1cccc(-c2nn(-c3ccccc3)cc2C(=O)Nc2cccc(S(=O)(=O)NC3=NCCC3)c2)c1,10.6%,–
Oc1ccc(/C=N/NC(=S)Nc2cccnc2)cc1,–,0.9 µM (active)
CCNC(=S)Nc1cc(OCC)c(N2CCOCC2)cc1OCC,–,4.1 µM (active)
CNC(=O)CS(=O)CC(=O)Nc1cc(OCCOC)c(Cl)cc1Cl (stereo not given),-15.2%,–
COc1cccc(-n2cnnn2)c1,-17.4%,–
OCc1ccccc1SSc1ccccc1CO,11.8%,–
CCOc1cc(/C=C2\C(=N)N3N=C(S(=O)(=O)CC)SC3=NC2=O)ccc1OC(=O)c1ccco1,8.45% [at 6.25 µM],–
CCOc1cc(C(c2c(C)[nH][nH]c2=O)c2c(C)[nH][nH]c2=O)ccc1O,–,4.65 µM (active)
CCCc1cc(C(=O)N2CCCC(C(=O)c3cccc4ccccc34)C2)n(C)n1 (stereo not given),15.6%,–
O=C(CCN1CCN(c2ccccc2)CC1)N/N=C/c1ccc(O)c(O)c1O,-207%,–
Cc1ccc(/C=N/n2c(-c3ccco3)n[nH]c2=S)cc1,–,16.5 µM (active)
O=C(O)CCCn1cc(NC(=O)COc2ccccc2[N+](=O)[O-])cn1,-8.38%,–
Cc1ccc(CNC(=O)C2CC(c3ccccc3[N+](=O)[O-])=NO2)cc1 (stereo not given),4.09%,–

SMILES,inhibition,IC50
Nc1ccc2nc(CCCCCCCCc3nc4ccc(N)cc4[nH]3)[nH]c2c1,–,6.38 µM (active)
N#Cc1c(SCC(=O)Nc2nncs2)sc2c(O)cc(=O)[nH]c12,17.1%,–
COc1cc(/C=N/NC(=O)C2=NNC(=O)C2C)ccc1O (stereo not given),–,6.5 µM (active)
COc1cc(/C=N\NC(=O)CNC(=O)c2cccc([N+](=O)[O-])c2)ccc1O,–,2.18 µM (active)
O=C(NN1C(=O)/C(=C/C=C/c2ccco2)SC1=S)c1ccccc1O,-28.5%,–
CCN(CC)c1ccc(NC(=O)c2cccc(F)c2)c(C)c1,–,9.01 µM (active)
COc1cc(SC)ccc1C(=O)N1CCN(c2ccc(O)cc2)CC1,–,5.86 µM (active)
Oc1cnn(-c2ccccc2)c1,–,7.63 µM (active)
CCCCNC(=O)c1sc(=S)n2c1[nH]c(=O)c1ccccc12,–,57.9 µM (active)
Cc1cc(/C=N/Nc2ccc([N+](=O)[O-])cn2)c(C)n1-c1ccc(C(=O)O)cc1,-1.71%,–
NC(=O)NCCCC(=O)OCC(=O)c1ccc2ccccc2c1,-5.96%,–
COc1ccc(OC)c(C2CC(=O)N3CN(c4cccc(Cl)c4C)CSC3=C2C#N)c1 (stereo not given),16.4%,–
COc1cc(CNc2ccc3c(c2)OCCO3)ccc1OCC(N)=O,–,3.27 µM (active)
COc1ccc(N2CCC(CNC(=O)Nc3cccc(OC)c3)C2)cc1 (stereo not given),–,3.36 µM (active)
Cc1nnc(NC(=O)c2cc(-c3ccco3)nc3ccccc23)s1,-14.3%,–
CCOc1cc(/C=C2\C(=O)NN(c3ccccc3)C2=O)cc([N+](=O)[O-])c1O,–,6.78 µM (active)
Oc1cc(O)c2c(c1)OC(c1ccc(O)c(O)c1)C(O)C2 (stereo not given),–,3.95 µM (active)
Cc1ccc(N/C(C(Cl)=C(Cl)Cl)=C(/Cl)[N+](=O)[O-])c(C)c1,13.1%,–
C=CCOc1cccc(CNc2ccc3[nH]c(=O)[nH]c3c2)c1,–,4.29 µM (active)
O=C(N/N=C/c1ccc(O)c(O)c1)C1CC1,–,4.15 µM (active)
O=C(O)/C=C/c1ccc(O)c(O)c1,–,6.76 µM (active)
COc1cc(C#CC#CCN2CCCCC2)ccc1O,–,5.76 µM (active)
CC12CCC(C/C1=N/O)C2(C)C (stereo not given),-1.49%,–
CCN1C(=O)C2(C(C(=O)c3cc4ccccc4o3)=C(O)C(=O)N2CCCN(C)C)c2ccccc21 (stereo not given),–,31.5 µM (active)
O=c1[nH]sc2ccccc12,14.1%,–

SMILES,inhibition,IC50
O=C(c1ccc([N+](=O)[O-])cc1)N1CCN(c2cccc3[nH]ccc23)CC1,–,8.91 µM (active)
COC(=O)c1ccc(-c2ccc(/C=N/N3C(=O)C4C5C=CC(C6CC56)C4C3=O)o2)cc1 (stereo not given),-39.7%,–
Cc1ccccc1NC(=O)CSc1nnc(-c2ccco2)c(-c2ccco2)n1,9.02%,–
O=c1c2c(-c3ccco3)csc2nc(SCc2cn3cccnc3n2)n1-c1ccccc1,-21.5%,–
O=C(O)/C=C/C(=O)Nc1ccc(Cl)cc1C(=O)c1ccccc1,14.6%,–
CCC(=O)N1CCc2cc(S(=O)(=O)N(C)c3ccc(OC)cc3OC)ccc21,22.4%,–
COc1c(O)ccc2c1CN1CCc3cc4c(cc3C1C2)OCO4 (stereo not given),23.5%,–
O=C(O)c1ccc(-c2ccc(O)c(F)c2)cc1,–,7.49 µM (active)
CN(C)CCN(C(=O)c1ccccc1Cl)c1nc2c(Cl)cccc2s1,11% [at 50 µM],–
CSc1nc(O)c(C(c2ccc(OC(C)C)cc2)c2c(O)nc(SC)[nH]c2=O)c(=O)[nH]1,-0.04%,–
CC(=O)O[C@H]1C[C@@]2(C)[C@@H](C[C@@H](O)[C@H]3[C@@]4(C)CC[C@@H](O)[C@@H](C)[C@@H]4CC[C@@]32C)/C1=C(\CCC=C(C)C)C(=O)O,-1.81%,–
CCOc1ccc(N2CSC3=C(C#N)C(c4ccco4)CC(=O)N3C2)cc1 (stereo not given),–,10.4 µM (active)
CC(/C=C1\SC(=S)N(CCCC(=O)Nc2ccc(C(=O)O)c(O)c2)C1=O)=C\c1ccccc1,-5.4%,–
CC1(C)Nc2ccc(O)cc2-c2c1ssc2=S,–,14.6 µM (active)
O=C(Cc1nnc(NC(=O)c2ccccc2)s1)N/N=C\c1ccc(O)c(O)c1,–,1.55 µM (active)
Cc1ccc(N=c2oc3cc(O)ccc3cc2C(N)=O)cc1,–,17.1 µM (active)
CCCn1c(SC(C)C(=O)O)nc2ccccc21 (stereo not given),9.81%,–
O=C(Nc1cccc(N2C(=O)C=CC2=O)c1)c1cccs1,-19%,–
COc1cc(/C=N/NC(=O)CCc2c(C)n[nH]c2C)ccc1O,–,4.69 µM (active)
O=C(CC(=O)N/N=C/c1ccc(O)cc1)N/N=C/c1ccc(O)cc1,–,1.98 µM (active)
O=C1ON=C(c2ccccc2)/C1=C\c1ccco1,26.6%,–
S=c1nc[nH]c2nc[nH]c12,23.4%,–
COc1cc(/C=N/Nc2nc3ccccc3[nH]2)cc(OC)c1O,–,6.33 µM (active)
CCCCC/C=C\C/C=C\C/C=C\C/C=C\CCCC(=O)O,24.2%,–
O=C(O)c1cc(N/N=C/c2cccc3ccccc23)ccc1Cl,23.8%,–
